# PubChem BioAssay (NCATS)
# Calls of active or inactive are those of the source. Entries that show only a call come without a potency. Calls come from the whole dose curve; as a rule, active = well fitted cell-killing curve with a large enough effect; inconclusive = small, poorly fitted or top-dose-only effect; inactive = flat fitted curve, though single readings scatter.
# Assay: Cell Viability - LYMP1-002 - Assay at 24 hr (AID 993)
# Conditions: LYMP1-002 lymphoblastoid cells viability; series mostly up to 92.2 µM
# Description: NIH Chemical Genomics Center [NCGC]
# NIH Molecular Libraries Screening Centers Network [MLSCN]
# National Institutes of Environmental Health Sciences [NIEHS]
# National Toxicology Program [NTP]
# We have developed a 1536-well cell-based assay for quantitative high throughput screening (qHTS) against a number of cell lines to determine in vitro cytotoxicity of small molecules. This particular assay uses a human lymphoblastoid cell line (LYMP1-002) purchased from Coriell Institute for Medical Research.
# NCGC Assay Protocol Summary:
# The CellTiter-Glo luminescent cell viability assay (Promega) is a homogeneous method to measure the number of viable cells in culture. The end point readout of this assay is based on quantitation of intracellular ATP, an indicator of metabolic activity, using the luciferase reaction. Luciferase catalyzes the oxidation of beetle Luciferin to oxyluciferin and light in the presence of ATP. The luminescent signal is proportional to amount of ATP present.
# Using the CellTiter-Glo luminescent cell viability assay, the amount of cellular ATP was measured in the lymphoblastoid cell line with complete culture medium following compound treatment for 24 hours. The assay was performed in opaque white Kalypsys 1536-well plates. In the screen, tetraoctylammonium bromide was used as positive control. Library compounds were measured for their ability to cause acute toxicity in the cell line, as reflected by a decrease in intracellular ATP levels, in a concentration-dependent manner. […] AC50 values were determined from concentration-response data modeled with the standard Hill equation.
# qHTS protocol for CellTiter Glo lymphoblastoid cellular assay
# [Step] [Parameter] [Value] [Description]
# 1. Reagent; 5 uL; 2500 lymphoblastoid cells/well
# 2. Time; 5 hr; 37 C incubation
# 4. Controls; 23 nL; Tetraoctylammonium bromide 6.4pM to 92 uM
# 5. Time; 24 hr; 37 C incubation
# 6. Reagent; 5 uL; CellTiter Glo reagent
# 7. Time; 30 min; Room Temperature
# 8. Detection; Luminescence; Viewlux plate reader
# Keywords: cell viability, cytotoxicity, lymphoblastoid cell line, luminescence, NTPHTS, NTPHTS_NCGC, NIEHS, DSSTox, MLSMR, MLSCN, NIH Roadmap, qHTS, NCGC
row,Structure (SMILES),Potency
1,Cc1ccc(N)c(C)c1,inactive
2,C=CC(=O)OC,inactive
3,O=C(O)CBr,inactive
4,ClC(Cl)(Cl)C(Cl)(Cl)Cl,inactive
5,[O-][Cl+]O,inactive
6,C/C=C/C=O,inactive
7,Nc1c(Cl)cc([N+](=O)[O-])cc1Cl,inactive
8,CCCN(CCC)c1c([N+](=O)[O-])cc(C(F)(F)F)cc1[N+](=O)[O-],inactive
9,CCOC(=O)C1OC1(C)c1ccccc1 (stereo not given),inactive
10,ClC(Cl)c1ccccc1,inactive
11,O=[N+]([O-])c1cccc(O)c1,inactive
12,O=[N+]([O-])c1ccc(Cl)c(Cl)c1Cl,inactive
13,CCOP(=O)(OCC)OCC,inactive
14,O=C(O)C(Cl)Br (stereo not given),inactive
15,CC1CC(=O)O1 (stereo not given),inactive
16,Clc1cc(Cl)c(Cl)c(Cl)c1,inactive
17,Oc1ccc(Cl)c(Cl)c1,inactive
18,CC(C)(COCC1CO1)COCC1CO1 (stereo not given),inactive
19,CC(=O)[O-].CC(=O)[O-].CC(=O)[O-].[Cr+3],inactive
20,c1ccc(P(c2ccccc2)c2ccccc2)cc1,inactive

row,Structure (SMILES),Potency
1,ClCCCCl,inactive
2,Cc1ccc(N)cc1C,inactive
3,CN(C)c1ccc(N=Nc2ccccc2)cc1,inactive
4,O=[N+]([O-])c1cc(Cl)c(Cl)c(Cl)c1,inactive
5,O=NN1CCCCC1,inactive
6,NNC(N)=S,inactive
7,ClC=CCl,inactive
8,Oc1cc(Cl)c(Cl)c(Cl)c1Cl,inactive
9,COc1cc(-c2ccc(N)c(OC)c2)ccc1N,inactive
10,CCCCC(=O)Cl,inactive
11,CN(C)c1ccc(N(C)C)cc1,inactive
12,CCCCOCC1CO1 (stereo not given),inactive
13,Nc1ccc(Cl)c(Cl)c1,inactive
14,CCCCCOC(=O)c1ccccc1C(=O)OCCCCC,inactive
15,O=[N+]([O-])c1ccccc1CCl,inactive
16,Cc1ccc(N=C=O)cc1N=C=O,inactive
17,O=[N+]([O-])c1ccc(O)c([N+](=O)[O-])c1,inactive
18,C=CC(=O)OCCO,inactive
19,Nc1ccc(Oc2ccc(N)cc2)cc1,inactive
20,O=C(O)CCl,inactive
